Experimental data: PubChem BioAssay AID588475 (Sanford-Burnham Center for Chemical Genomics, 2011)
The campaign covered roughly 350,000 compounds. About 2,100 (0.6%) were called active. What follows is part of a selection rich in actives, with near analogues and random picks from the rest. Values without a mark were called inactive.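 Rule for the calls: active = inhibition of the ligand-induced calcium signal above about 50% at the single tested concentration (limit read from the data); inactive = the rest.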

test: blockers of CRF-evoked CRF-R2/CRF-BP calcium response – cell-based, HEK293, calcium dye fluorescence, uHTS, primary screen (AID 588475); settings: CRF-induced calcium fluorescence, at 11.8 µM, hits give high values

In order of rising inhibition:
1. COc1cc(OC)cc(C(=O)N[C@H](C(=O)OCC(=O)NC(C)c2ccccc2)C(C)C)c1 (stereo partly drawn)  -108%
2. Cc1cc([N+](=O)[O-])c(NC2CCCCC2)c([N+](=O)[O-])c1  -26.8%
3. Cc1c(C(=O)OCC(=O)N(CCC#N)c2ccccc2)oc2c1ccc1ccccc12  -18.4%
4. O=C(N/N=C/c1cccc2cccnc12)[C@H]1C[C@@H]1c1ccccc1  -18.3%
5. S=c1[nH]ccn1-c1ccc(Cl)cc1  -16.2%
6. Cc1ccc(SC(CC(=O)c2ccc(C(C)(C)C)cc2)C(=O)O)cc1 (stereo not drawn)  -15.1%
7. Cc1cccc(C(=O)C(O)(c2ccccc2)C2CCCCC2=O)c1 (stereo not drawn)  -14%
8. CCCN(CCc1ccccc1)C1CCc2c(O)cccc2C1 (stereo not drawn)  -13%
9. CCc1ccc(CN(C)C(C)C(=O)Nc2ccc(S(=O)(=O)N3CCCC3)cc2)cc1 (stereo not drawn)  -10.1%
10. O=C(NNC(=S)NC1CC2CCC1C2)c1ccc(Cl)cc1 (stereo not drawn)  -9.96%
11. CCc1nc2ccccc2n(CCOCCOCCn2c(=O)c(CC)nc3ccccc32)c1=O  -9.64%
12. COc1cc(-c2nnc(NC(=O)C3=COCCO3)o2)cc(OC)c1OC  -9.37%
13. COCc1[nH]nc2c1C(C1C=CCCC1)C(C#N)=C(N)O2 (stereo not drawn)  -8.71%
14. OCC1OC(n2cnc3c(N4CCCC4)ncnc32)C(O)C1O (stereo not drawn)  -7.64%
15. O=S(=O)(CCc1nc2ccccc2o1)c1ccc(Cl)cc1  -6.01%
16. O=C(Nc1nnc(C2=COCCO2)o1)c1ccc([N+](=O)[O-])s1  -4.65%
17. Cn1cc(S(=O)(=O)N2CCN(c3ccc(F)cc3)CC2)c(=O)n(C)c1=O  -4.51%
18. O=C(CCC(=O)c1ccccc1)NCc1cccc(C(F)(F)F)c1  -4.39%
19. CC(C)[C@H](NC(=O)N1CCn2c1nc1ccccc12)C(=O)NCc1ccc2c(c1)OCO2  -3.94%
20. CCOC(=O)C(C)N(c1ccccc1Cl)S(C)(=O)=O (stereo not drawn)  -3.83%
21. O=C(CCS(=O)(=O)c1ccc(Br)cc1)NCCc1ccc(Cl)cc1  -3.71%
22. COc1ccc(C(CC(=O)Nc2ccc(C)cc2)NC(=O)C(F)(F)F)cc1 (stereo not drawn)  -3.52%
23. C/C(CC(=O)Nc1cccc(C(F)(F)F)c1)=N\NC(=O)C(=O)NCC(C)C  -3.29%
24. CCCCn1c(N)c(N(CC(C)C)C(=O)CN(C)S(=O)(=O)c2ccc(F)cc2)c(=O)[nH]c1=O  -2.99%
25. Cc1nc(N)c(Br)c(C)c1Br  -2.67%
26. CCOC(=O)N1CCC(NC(=O)C(NS(=O)(=O)c2ccc3c(c2)CCN3C(=O)CC)C(C)C)CC1 (stereo not drawn)  -2.51%
27. CC(NC(=O)COC(=O)C1CCN(S(=O)(=O)c2ccccc2C(F)(F)F)CC1)c1ccccc1 (stereo not drawn)  -1.56%
28. O=C(CCNC(=O)Cn1ccc2ccccc2c1=O)NCCC1=CCCCC1  -1.26%
29. CCCCN(CC)CCNC(=O)CCNC(=O)Cn1ccc2ccccc2c1=O  -0.99%
30. CS(=O)(=O)N(Cc1nc2sc3c(c2c(=O)[nH]1)CCCC3)C1CCCCC1  -0.95%
31. O=C(Nc1ccc(S(=O)(=O)Nc2ccccn2)cc1)c1ccccc1  -0.79%
32. O=S(=O)(Nc1ccccc1N1CCOCC1)c1ccc(Cl)s1  -0.68%
33. COCCN(C(=S)Nc1ccccc1OC)C1CCN(C(C)C)CC1  -0.52%
34. C/C(=N\Nc1ccccc1)c1cccs1  -0.14%
35. Cc1ccc(S(=O)(=O)NNC(=S)NC(C)(C)C)cc1  0.02%
36. COC(=O)c1ccc(CN2C(=O)NC(c3ccccc3)(c3ccccc3)C2=O)o1  0.1%
37. COC(=O)Cn1cnc2scc(-c3ccc(C)c(C)c3)c2c1=O  0.19%
38. CCNC(=O)NNC(=O)C1CC(c2cccs2)=NO1 (stereo not drawn)  0.63%
39. O=C(NCCCN1CCOCC1)c1ccccc1NS(=O)(=O)c1ccc(Br)cc1  1.32%
40. Cc1ccc(C(=O)N/C(=C\c2cn(C)c3ccccc23)C(=O)N2CCN(C)CC2)cc1  1.64%
41. COc1cc(OC)cc(-c2c(C#Cc3ccsc3)c3cc(-c4ccc(SC)cc4)ccc3n2C)c1  1.84%
42. O=C(CCOc1ccccc1)NCc1ccccc1  2.03%
43. CCC(C)C(NC(=O)C1CCC(=O)N1C(=O)OCc1ccccc1)C(=O)NC(C(=O)N1CCCC1C(N)=O)C(C)CC (stereo not drawn)  2.28%
44. N#CCc1c[nH]c2ccc([N+](=O)[O-])cc12  2.31%
45. CC(C)Oc1ccc(Cc2n[nH]c(=S)n2Cc2ccccc2)cc1Cl  2.65%
46. CC(C)[C@H](NC(=O)N1CCn2c1nc1ccccc12)C(=O)NCCc1ccccc1  2.7%
47. CCc1nn(CC(=O)N2CCN(c3cc(C)ccc3C)CC2)c(=O)c2cc3occc3n12  3.13%
48. COc1ccc(C2C(C#N)=C(N)Oc3n[nH]c(C)c32)cc1CN1CCN(c2ccc(F)cc2)CC1 (stereo not drawn)  3.36%
49. COc1ccc2nc(N3C(=O)C(O)=C(C(=O)c4ccco4)C3c3ccco3)sc2c1 (stereo not drawn)  3.47%
50. COc1cccc(CNC(=O)CCN2C(=S)NC(C)(C)CC2C)c1 (stereo not drawn)  3.81%
51. Cc1c(OC(C)C(=O)NCC2CCC(C(=O)O)CC2)ccc2c1oc(=O)c1ccccc12 (stereo not drawn)  4.13%
52. O=C1c2cccc3cccc(c23)C(=O)N1c1cccc(O)c1  4.66%
53. O=C(CSc1nnnn1-c1ccc(O)cc1)c1ccc(F)cc1  4.96%
54. O=[N+]([O-])c1ccc(C(S(=O)(=O)Cc2ccccc2)S(=O)(=O)Cc2ccccc2)cc1  5.72%
55. Cn1c(-c2ccc(C(=O)c3ccccc3)s2)nc2ccccc21  6.07%
56. COc1ccccc1C(=O)Nc1ccccc1C(=O)Nc1ccccc1  6.12%
57. Cc1ccc(C)c(C(=O)COC(=O)Cn2[nH]c(=O)c3ccccc3c2=O)c1  6.49%
58. CC(C)C(NS(=O)(=O)c1cccs1)C(=O)Nc1nc(C(C)(C)C)cs1 (stereo not drawn)  7.44%
59. COc1ccc(NC(=O)CSc2nnnn2-c2cccc(OC)c2)cc1  8.16%
60. Cc1cc(-c2nnc(SCC(=O)Nc3ccc(S(N)(=O)=O)cc3)n2N)n[nH]1  9.63%
61. COC(=O)c1ccc(COc2ccc(C#N)cc2)o1  10.2%
62. COc1ccc(N=C2C=CC(=O)O2)cc1  11.2%
63. O=C(Nc1cccc(C(=O)O)c1)/C(=C\c1ccccc1)NC(=O)c1ccc(Br)o1  12.3%
64. CC1CN/C(=C\C(=O)c2ccc(Br)cc2)C(=O)N1 (stereo not drawn)  12.3%
65. Cc1ccc(S(=O)(=O)/N=C(\CN2CCOCC2)N2CCOCC2)cc1  12.5%
66. O=C(OC1CCCCC1=O)c1cccc(S(=O)(=O)NCc2ccccc2)c1 (stereo not drawn)  12.8%
67. CCn1cc(/C=C2/SC(=S)NC2=O)c(C)n1  13.4%
68. CCCc1cc(=O)n2[nH]c(C)c(-c3ccc(Cl)cc3)c2n1  13.7%
69. O=C(/C(=N\O)n1cncn1)c1ccc(Br)cc1Br  14.7%
70. CN(C)S(=O)(=O)c1ccc(C(=O)NCC(C)(C)N2CCOCC2)cc1  15.6%
71. CC(C)NC(=O)CSc1ccccc1C(=O)NCc1ccc2c(c1)OCO2  17%
72. COc1ccccc1N(C)S(=O)(=O)c1ccc(Cl)c(C(=O)N2CCC(C(N)=O)CC2)c1  17.1%
73. Cc1nonc1C1CCCN1Cc1nc(-c2ccc(F)cc2F)oc1C (stereo not drawn)  17.3%
74. COC(=O)c1ccccc1NS(=O)(=O)c1ccc2[nH]c(=O)[nH]c2c1  17.7%
75. C=CCSc1nnc(N2C(=O)C(O)=C(C(=O)c3ccco3)C2c2ccc(F)cc2)s1 (stereo not drawn)  17.8%
76. O=[N+]([O-])c1ncc(Br)cc1Nc1ccccc1  17.9%
77. CC(=O)NNC1=Nc2ccccc2N(C)C(C)C1 (stereo not drawn)  19%
78. COc1cc(OC)cc(C(=O)Nc2ncc3c(n2)CC(C)(C)CC3=O)c1  20%
79. COc1ccccc1-n1c(C)nc2cc(C(=O)NCc3ccc4c(c3)OCO4)ccc21  20.9%
80. Cc1cc([N+](=O)[O-])ccc1NCc1cccc([N+](=O)[O-])c1  34.2%
81. Cc1nc2c(-c3ccccc3)c(C)[nH]n2c(=O)c1Cl  42.5%

With Cc1nc2c(C(=O)NCc3ccc4c(c3)OCO4)c[nH]n2c(=O)c1Cc1ccccc1F the inhibition was 53.2% (active).
For Cc1ccc2nc(N3C(=O)C(O)=C(C(=O)c4ccco4)C3c3cccc(O)c3)sc2c1 (stereo not drawn), the inhibition was 51.9% (active).
With Cc1ccc(CNC(=O)CCNC(=O)Cn2ccc3ccccc3c2=O)cc1 the inhibition was 87.1% (active).
With Cc1ccc(C(=O)Nc2nnc(C3=COCCO3)o2)cc1C the inhibition was 51.4% (active).
For O=C1CCCCC1C(=O)c1ccccc1 (stereo not drawn), the inhibition was 52.8% (active).
With Cc1cc([N+](=O)[O-])ccc1NC1CCCC1 the inhibition was 72% (active).
For Cc1[nH]n(-c2cccc(Cl)c2)c(=O)c1-c1ccc(Cl)cc1, the inhibition was 50.6% (active).
For COc1ccc(NC(=O)C(=O)NCC(=O)Nc2cccc(C(F)(F)F)c2)cc1, the inhibition was 55.4% (active).
For Cc1nn2c3ccccc3nc2n(C)c1=O, the inhibition was 83.2% (active).
In the case of COc1ccc(-n2nnnc2SCC(=O)c2ccc(OC)c(OC)c2)cc1, the inhibition is reported as 51.1% (active).
With O=C(CCC(=O)OCC(F)(F)C(F)F)NCc1ccccc1 the inhibition was 108% (active).
With CCC(C)[C@H](NC(=O)N1CCn2c1nc1ccccc12)C(=O)NCc1ccc(OC)cc1 (stereo partly drawn) the inhibition was 52.2% (active).
With O=C(NCCS(=O)(=O)c1ccc(Br)cc1)c1ccccc1Cl the inhibition was 71.2% (active).
For COc1cc(C2C(C#N)=C(N)Oc3n[nH]c(-c4ccccn4)c32)cc(OC)c1OC (stereo not drawn), the inhibition was 52.2% (active).
With COC(=O)c1ccc(Cc2ccccc2)o1 the inhibition was 53% (active).
In the case of COC(=O)c1ccc(NC(=O)c2ccccc2NS(=O)(=O)c2ccccc2)cc1, the inhibition is reported as 61% (active).
In the case of COc1cc(NC(=O)c2ccccc2NS(=O)(=O)c2ccc(Cl)s2)cc(OC)c1, the inhibition is reported as 90.5% (active).
